# In article PMC9911399, “Two distinct binding modes provide the RNA-binding protein RbFox with extraordinary sequence specificity”:
# Changes are numbered by the printed parent chain; changes in the protein carry UniProt numbers. In all, about 16,000 sequences were measured (“ka relative to ugcaugu”: median about 0.096, highest 2% from about 0.35 on). Only a selection was taken, and the highest values are over-represented in it overall.
# B1: UAUCAUA (DNA:RNA)
# RNA: GGGAGACCGGAAUUCAGAUUGUCCUAUCAUAUUAAAUCCCGUCGUAGCCACCA
# DNA 1: CAATCTGAATTCCGGTCTCCC
# DNA 2: TGGTGGCTACGACGGGATT
# B2: GAAGCUA (DNA:RNA)
# RNA: B1 RNA with U25G, U27A, C28G, A29C
# DNA 1: CAATCTGAATTCCGGTCTCCC
# DNA 2: TGGTGGCTACGACGGGATT
# B3: CAGCUCU (DNA:RNA)
# RNA: B1 RNA with U25C, U27G, A29U, U30C, A31U
# DNA 1: CAATCTGAATTCCGGTCTCCC
# DNA 2: TGGTGGCTACGACGGGATT
# B4: GUAUCAG (DNA:RNA)
# RNA: GGGAGACCGGAAUUCAGAUUGUCCGUAUCAGUUAAAUCCCGUCGUAGCCACCA
# DNA 1: CAATCTGAATTCCGGTCTCCC
# DNA 2: TGGTGGCTACGACGGGATT
# B5: AGUCGCC (DNA:RNA)
# RNA: B1 RNA with U25A, A26G, A29G, U30C, A31C
# DNA 1: CAATCTGAATTCCGGTCTCCC
# DNA 2: TGGTGGCTACGACGGGATT
# B6: UCGGAGC (DNA:RNA)
# RNA: B1 RNA with A26C, U27G, C28G, U30G, A31C
# DNA 1: CAATCTGAATTCCGGTCTCCC
# DNA 2: TGGTGGCTACGACGGGATT
# B7: AACUUUG (DNA:RNA)
# RNA: B4 RNA with G25A, U26A, A27C, C29U, A30U
# DNA 1: CAATCTGAATTCCGGTCTCCC
# DNA 2: TGGTGGCTACGACGGGATT
# B8: CCCGGUA (DNA:RNA)
# RNA: B1 RNA with U25C, A26C, U27C, C28G, A29G
# DNA 1: CAATCTGAATTCCGGTCTCCC
# DNA 2: TGGTGGCTACGACGGGATT
# B9: GGUAUCG (DNA:RNA)
# RNA: B4 RNA with U26G, A27U, U28A, C29U, A30C
# DNA 1: CAATCTGAATTCCGGTCTCCC
# DNA 2: TGGTGGCTACGACGGGATT
# B10: AGGUAUC (DNA:RNA)
# RNA: B1 RNA with U25A, A26G, U27G, C28U, A31C
# DNA 1: CAATCTGAATTCCGGTCTCCC
# DNA 2: TGGTGGCTACGACGGGATT
# B11: AAGUAUC (DNA:RNA)
# RNA: B1 RNA with U25A, U27G, C28U, A31C
# DNA 1: CAATCTGAATTCCGGTCTCCC
# DNA 2: TGGTGGCTACGACGGGATT
# B12: CGGUAUG (DNA:RNA)
# RNA: B4 RNA with G25C, U26G, A27G, C29A, A30U
# DNA 1: CAATCTGAATTCCGGTCTCCC
# DNA 2: TGGTGGCTACGACGGGATT
# B13: AAGUAAA (DNA:RNA)
# RNA: B1 RNA with U25A, U27G, C28U, U30A
# DNA 1: CAATCTGAATTCCGGTCTCCC
# DNA 2: TGGTGGCTACGACGGGATT
# B14: CGUAUGU (DNA:RNA)
# RNA: B1 RNA with U25C, A26G, C28A, A29U, U30G, A31U
# DNA 1: CAATCTGAATTCCGGTCTCCC
# DNA 2: TGGTGGCTACGACGGGATT
# B15: CUUAUGU (DNA:RNA)
# RNA: B4 RNA with G25C, A27U, U28A, C29U, A30G, G31U
# DNA 1: CAATCTGAATTCCGGTCTCCC
# DNA 2: TGGTGGCTACGACGGGATT
# B16: AGGUAGC (DNA:RNA)
# RNA: B4 RNA with G25A, U26G, A27G, C29A, A30G, G31C
# DNA 1: CAATCTGAATTCCGGTCTCCC
# DNA 2: TGGTGGCTACGACGGGATT
# B17: AGGUAUG (DNA:RNA)
# RNA: B4 RNA with G25A, U26G, A27G, C29A, A30U
# DNA 1: CAATCTGAATTCCGGTCTCCC
# DNA 2: TGGTGGCTACGACGGGATT
# B18: AAGUAUG (DNA:RNA)
# RNA: B1 RNA with U25A, U27G, C28U, A31G
# DNA 1: CAATCTGAATTCCGGTCTCCC
# DNA 2: TGGTGGCTACGACGGGATT
# B19: CAUAUGU (DNA:RNA)
# RNA: B1 RNA with U25C, C28A, A29U, U30G, A31U
# DNA 1: CAATCTGAATTCCGGTCTCCC
# DNA 2: TGGTGGCTACGACGGGATT
# Target: T1, RBFOX1 RRM RbFoxmut (Fox-RRM*) (Homo sapiens, UniProt Q9NWB1 109-208, R118D;E147R;N151S;E152T)
# T1 sequence: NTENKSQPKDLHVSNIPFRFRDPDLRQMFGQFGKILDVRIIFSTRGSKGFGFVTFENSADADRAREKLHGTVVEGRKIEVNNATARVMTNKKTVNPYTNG
# Assay: EMSA; HiTS-Eq, 1 nM pool, 10 min; buffer printed only for the single-RNA assays: 10 mM Tris pH 7.5, 150 mM NaCl, 3.4 mM EDTA, 0.001% NP-40, 30 C
# Conditions: tags: His6 N-terminal (pET28a); label: 5' 32P
# Method in brief: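 Purified wild-type or mutant RbFox RRM at increasing concentrations was equilibrated with 1 nM of 5′-radiolabelled RNA carrying 7 randomized nucleotides for 10 min in 50 µL. Unbound RNA was separated by 8% native PAGE and sequenced. Relative association constants came from read-count changes of each RNA species compared with the control reaction, normalised to the cognate motif.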
row,Binder,binding signal
1,B1,0.0784 KA relative to UGCAUGU
2,B2,0.0968 KA relative to UGCAUGU
3,B3,0.0953 KA relative to UGCAUGU
4,B4,0.229 KA relative to UGCAUGU
5,B5,0.0636 KA relative to UGCAUGU
6,B6,0.0837 KA relative to UGCAUGU
7,B7,0.0853 KA relative to UGCAUGU
8,B8,0.111 KA relative to UGCAUGU
9,B9,0.348 KA relative to UGCAUGU
10,B10,0.191 KA relative to UGCAUGU
11,B11,0.151 KA relative to UGCAUGU
12,B12,0.885 KA relative to UGCAUGU
13,B13,0.124 KA relative to UGCAUGU
14,B14,0.554 KA relative to UGCAUGU
15,B15,0.158 KA relative to UGCAUGU
16,B16,0.114 KA relative to UGCAUGU
17,B17,1.01 KA relative to UGCAUGU
18,B18,0.498 KA relative to UGCAUGU
19,B19,0.149 KA relative to UGCAUGU
